AmpC no deterg = AmpC beta-lactamase inhibition without detergent. P00811. AmpC nitrocefin hydrolysis, absorbance 480 nm, 0.0001% Triton. Potency, µM (top dose mostly 57.1 µM), for inactives: at the top dose activity change, negative = inhibition, hits mostly inhibitors. 0.52% of 330,000 active. AID 485341;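 note: potency is the fitted concentration of half-maximal effect; plate controls were no compound for no effect and no enzyme for full effect; nearly all actives have a fitted effect of over 20% in size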
Target sequence (P00811 whole entry, looked up): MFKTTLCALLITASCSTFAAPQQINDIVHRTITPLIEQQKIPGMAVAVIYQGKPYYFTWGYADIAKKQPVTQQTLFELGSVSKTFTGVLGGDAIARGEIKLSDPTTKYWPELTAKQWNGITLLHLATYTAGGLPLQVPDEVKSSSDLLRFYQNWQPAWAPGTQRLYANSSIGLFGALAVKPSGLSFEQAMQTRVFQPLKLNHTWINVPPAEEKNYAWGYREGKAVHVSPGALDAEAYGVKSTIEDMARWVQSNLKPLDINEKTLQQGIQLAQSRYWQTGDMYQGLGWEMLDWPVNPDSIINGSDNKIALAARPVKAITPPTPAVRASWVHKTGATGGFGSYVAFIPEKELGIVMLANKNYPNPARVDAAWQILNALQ
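AmpC (5.3 nM in the dispensed reagent) in 20 mM phosphate pH 7.0 with 0.01% (detergent screen) or 0.0001% Triton X-100 was preincubated with compounds for 15 min at room temperature. Nitrocefin was then added from an 800 uM solution, and hydrolysis was followed at 480 nm.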
SARS PLpro yeast = SARS-CoV PLP inhibition in yeast; S. cerevisiae expressing SARS-CoV PLpro, growth rescue; Potency, µM (doses to about 32.9 µM), for the others: at the highest dose activity, positive = growth rescue, hits mostly activators; 0.19% of 330,000 active; calls by dose curve; note: potency is the fitted concentration of half-maximal effect; 0% is about no effect; nearly all actives have a fitted effect of over 55% in size
CHX counter = counter-screen for Shiga toxin inhibitors: cycloheximide protein synthesis inhibition; cell reporter, cycloheximide protein synthesis inhibition counterscreen; max response, %; 12% of 300,000 active; AID 2314; in the data active = max response mostly above about 13%, no sharp cut-off; inactive = mostly below about 14%; note: read at 38.3 µM for the half of the compounds with a filed dose; 0% is about no effect
AmpC inh detg = blocks E. coli AmpC beta-lactamase in detergent assay; AmpC hydrolysis of nitrocefin, absorbance 480 nm, 0.01% Triton; Potency, µM (highest dose often 114 µM), without a hit: at the highest dose activity change, negative = inhibition, usual class: inhibitors; 0.041% of 370,000 active;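 note: potency is the fitted concentration of half-maximal effect; 0% = no-compound wells and -100% = no-enzyme wells; nearly all actives have a fitted effect of over 25% in size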
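AmpC (5.3 nM in the dispensed reagent) in 20 mM phosphate pH 7.0 with 0.01% (detergent screen) or 0.0001% Triton X-100 was preincubated with compounds for 15 min at room temperature. Nitrocefin was then added from an 800 uM solution, and hydrolysis was followed at 480 nm.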
AMA1-RON2 inh = disrupts binding of P. falciparum AMA1 to RON2. AlphaScreen AMA1-biotinylated RON2 peptide binding. Potency, µM (titrated, usually from 58.2 µM), inactives show top-dose activity change, negative = inhibition, hits mostly inhibitors. 0.2% of 360,000 active. AID 720542;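 note: potency is the fitted concentration of half-maximal effect; 0% = vehicle wells and -100% = peptide control; nearly all actives have a fitted effect of over 45% in size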
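AMA1 (3D7) with his tag at 25 nM final met compounds first, then biotinylated RON2 peptide at 25 nM; detection used donor plus acceptor beads, 10 µg/mL apiece, read by AlphaScreen after 30 min at room temperature.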
Shiga toxin inh = inhibitors of Shiga toxin in Vero cells; AID 2315; 9.2% of 290,000 active; inhibition, % at 38.7 µM; Vero cells, Shiga toxin protein synthesis inhibition reporter; in the data active = inhibition mostly above about 28%, no sharp cut-off; inactive = mostly below about 43%; note: 0% is about no effect
Starred values were filed as active, the others as inactive; ? = inconclusive; · = not tested or not shown; + = active, no number; [ ] = dose if it differs, or a comment. The sample as a whole holds a higher share of hits than the screen did. Unless noted, calls come from the whole dose curve; as a rule, active = well fitted curve in the direction sought with a large enough effect; inconclusive = small, poorly fitted or top-dose-only effect, or another doubt; inactive = no such curve, though single readings can be large; an effect the other way counts as inactive or inconclusive.

SMILES | AmpC no deterg | SARS PLpro yeast | CHX counter | AmpC inh detg | AMA1-RON2 inh | Shiga toxin inh
O=C(O)Cc1ccc(NS(=O)(=O)c2c(Cl)cccc2Cl)cc1 | -16.0% | 1.5% | -1.6 | -13.5% | -0.1% | -14.3
CCN(CC)c1ncnc2c1cnn2Cc1ccc(C)cc1 | 41.3% | -1.4% | 7.1 | 3.5% | 8.7% | 16.6
O=C(NC(=S)Nc1cccc2[nH]ncc12)c1ccccc1 | -30.6% | 0.6% | 36.2* | -0.6% | 17.2% | 58.4*
Cc1cccc(NC(=O)NC(C)CCc2ccccc2)c1 (stereo not drawn) | -29.6% | -4.4% | 21.2* | -12.7% | 29.7% | 12.5
COc1ccc(Cn2c(C3CC3)nc3ccc(NC(C)=O)cc3c2=O)cc1 | 29.6% | -5.5% | 56.5* | ? | 17.1% | 121.1*
COc1ccc(NC(=O)CSc2nnc3ccc(-c4cccnc4)nn23)cc1OC | -6.1% | 0.8% | · | -3.7% | 5.6% | ·
COc1cccc(C2=NN(S(C)(=O)=O)C(c3cccs3)C2)c1 (stereo not drawn) | 4.6% | 0.3% | 34.9* | 3.6% | -6.0% | 40.4*
COc1ccc(N2CCCCn3c2nc2c3c(=O)[nH]c(=O)n2C)cc1 | -6.3% | -0.5% | -3.0 | -12.9% | -5.8% | -13.6
CCc1noc(C)c1C(=O)N(CC(C)C)c1c(N)n(Cc2ccccc2)c(=O)[nH]c1=O | -7.5% | -0.3% | · | -3.2% | -5.2% | ·
COc1ccc(OCc2nc(C#N)c(NCCCn3ccnc3)o2)cc1 | 4.6% | 1.5% | 0.8 | 4.7% | -17.5% | -10.7
CCC1(c2ccc(Cl)cc2)NC(=S)N(c2ccccc2)N1 (stereo not drawn) | -35.5% | -8.2% | 13.8* | 9.1% | 27.4% | 36.9
COc1ccc(NC(=S)Nc2cccc(Cl)c2Cl)cc1OC | -18.0% | -0.6% | -1.7 | -11.4% | 17.1% | 2.1
CCc1ccc(N(CC)C(=O)c2ccc3c(Cl)c4c(nc3c2)CCC4)cc1 | 35.7% | -32.7% | -4.1 | ? | 9.5% | -14.4
O=C(COc1ccccc1)NCC1CCCO1 (stereo not drawn) | -7.0% | -5.0% | -0.8 | -1.4% | -0.5% | 19.5
CNc1cnn(-c2ccc(C)cc2)c(=O)c1Sc1ccc(C)cc1 | -32.1% | 0.2% | -4.9 | -0.3% | 7.0% | -4.5
COc1ccc(NC(=O)[C@H]2O[C@@H]3OC(C)(C)O[C@@H]3[C@H]3OC(C)(C)O[C@H]32)c(OC)c1 | · | · | · | 23.2% | · | ·
Cc1cc(-c2cc(-c3ccccc3)on2)nc(NC2CCCC2)n1 | -1.7% | -16.1% | 21.3 | -10.1% | 11.6% | 33.6*
Cc1cccc(-c2nc(C#N)c(NCC3CCCO3)o2)c1 (stereo not drawn) | 21.1% | 0.0% | 43.8* | 1.7% | -12.2% | 88.7*
Cc1cccc(Nc2nc(N)nc(CSC(=S)N3CCOCC3)n2)c1 | -11.8% | 7.7% | 7.2 | -0.9% | -18.0% | 0.5
C/C(=N/NC(=O)c1ccc(C(C)(C)C)cc1)c1cccnc1 | · | · | · | · | 56.9% | ·
Cc1ccccc1OCC(=O)OCC(=O)c1ccc[nH]1 | -16.3% | -0.4% | · | 0.8% | 0.0% | ·
CCCCNC(=S)NNC(=O)c1ccoc1C | -8.6% | 0.5% | 19.0* | ? | 73.7% | 50.0
Cc1ccc(NC(=S)N(C)C(c2ccccc2)c2ccccc2)cc1C | -14.4% | -2.5% | 0.7 | -12.1% | 18.5% | 19.6
CC1CCc2nc(NC(=O)CSc3nc4ccccc4o3)sc2C1 (stereo not drawn) | -29.0% | 0.6% | 52.2* | ? | 50.6% | 85.3*
Cc1ccc(OCc2cc(C(=O)N3CCCC(O)C3)no2)cn1 (stereo not drawn) | -7.7% | ? | 19.8* | ? | -5.8% | 23.1*
SMILES | AmpC no deterg | SARS PLpro yeast | CHX counter | AmpC inh detg | AMA1-RON2 inh | Shiga toxin inh
COc1ccc(-c2nc(-c3ccc(O)cc3O)cs2)cc1OC | 62.8% | -4.7% | 29.9* | -0.1% | -23.0% | 54.8*
COc1ccc(NC(=O)COC(=O)CCSc2ccccc2)cc1 | -3.3% | -1.0% | · | · | 3.8% | ·
Cc1cc(C)c(S(=O)(=O)ON2C(=O)c3ccccc3C2=O)cc1C | -36.5% | -6.2% | -5.1 | 50.1µM* | -5.5% | -13.7
CCn1c2ccccc2c2cc(/C=N/NC(=O)c3ccc(O)cc3)ccc21 | -22.8% | -0.5% | 25.6* | -8.0% | -6.9% | +
O=C(O)c1c(NC(=O)N2CCOCC2)sc2c1CCCC2 | -15.4% | -8.5% | 13.4* | 0.8% | -10.5% | 28.8
O=C(COC(=O)C1=Cc2ccccc2OC1)NC1CCCC1 | ? | -2.4% | 16.7* | 3.9% | -5.3% | 5.0
COc1ccc(NC(=O)CN(C)C(=O)c2cccc(S(=O)(=O)Nc3ccc(OC)cc3)c2)cc1 | -22.1% | 9.6% | · | ? | -4.9% | ·
O=S1(=O)CC(N2CCCC2)CN1Cc1ccc(F)cc1 (stereo not drawn) | · | · | · | · | -6.0% | ·
CC(=O)Nc1ccccc1C(=O)OCc1ccc(F)cc1 | 0.2% | 0.4% | 32.0* | -7.0% | 0.8% | 37.3
CC(=O)Cc1nsc(Nc2ccccc2)n1 | -23.9% | 8.7% | 12.1 | ? | 4.3% | 19.8
O=C1CC(Sc2nnnn2-c2ccccc2)C(=O)N1c1cccc(Cl)c1 (stereo not drawn) | ? | -23.0% | 20.5* | -1.7% | 2.8% | 24.4
O=C(Nc1ccc(Cl)cc1)c1ccc(OC2CSC2)cc1 | -26.4% | -1.8% | 18.0* | 3.9% | -4.9% | 66.0
O=C(c1ccco1)N1CCN(Cc2nc(-c3cccs3)no2)CC1 | 15.2% | 1.3% | 11.0* | -4.6% | -13.0% | 34.8*
CN(C)c1ccc(C=c2c3ccccc3n3c2cc(-c2ccccc2)[n+]3C)cc1 | · | · | · | · | 31.6µM* | ·
COCCNC(=O)C1(C)CCCN(C(=O)c2ccc(C#N)cc2)C1 (stereo not drawn) | · | · | · | · | -8.6% | ·
Cc1ccc(NS(=O)(=O)c2cccc(C(=O)NNC(=O)c3cccn3C)c2)c(C)c1 | 15.8µM* | 1.1% | 24.0* | 1.2% | 40.1% | 32.3
O=C1c2ccccc2C(=O)N1c1ccc(-c2nc3ccccc3o2)cc1 | -10.4% | 0.5% | 6.9 | 2.9% | · | -17.9
O=C(CC(c1ccccc1)c1ccccc1)NCC1CCCO1 (stereo not drawn) | -1.7% | 0.8% | -3.5 | -2.1% | 1.1% | -15.7
CCOC(=O)Cn1nc(-c2ccc(C)cc2)ccc1=O | -8.8% | -2.6% | 19.2* | 3.3% | -5.7% | 27.6*
COc1cc(/C=C/C(=O)OCC(=O)Nc2ccc(S(N)(=O)=O)cc2)ccc1O | -37.0% | 0.3% | 28.2* | 3.3% | -11.5% | -7.5
Clc1cccc(Nc2nc(-c3ccncc3)nc3ccccc23)c1 | -2.7% | -0.5% | 5.5 | -0.5% | -21.6% | 44.4
O=C(Cc1ccc(Cl)cc1)Nc1ccc(SC(F)F)cc1 | -24.1% | -24.7% | 45.3* | -5.5% | 48.4% | 13.2*
CCOc1ccc(C(=O)Nc2nc3ccccc3[nH]2)cc1OCC | -18.4%[11.4 µM] | 0.7% | 51.3* | ? | 69.3% | 105.5*
COc1cccc(/C=N/NC(=S)Nc2cccnc2)c1 | -13.3%[2.29 µM] | -0.2% | 11.6 | -1.6% | 93.0% | 48.8

Bioassay records deposited in PubChem BioAssay by National Center for Advancing Translational Sciences (NCATS).
